# In PubChem BioAssay AID504834 (National Center for Advancing Translational Sciences (NCATS), 2011):
# Among all 320,000 compounds or so, about 22,000 (6.9%) were called active. A call without a number means that no potency is given here. Another 27% or so got no clear call; they are omitted. This is one part of a sample in which actives are shown more often than they occur. Calls come from the whole dose curve; as a rule, active = well fitted inhibition curve with a large enough effect; inconclusive = small, poorly fitted or top-dose-only effect, or another doubt; inactive = no such curve, though single readings can be large or run the other way.
# Test: Primary qHTS for delayed death inhibitors of the malarial parasite plastid, 96 hour incubation
# Details: P. falciparum luciferase reporter growth; series mostly up to 28.7 µM
# Method in brief: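 Compounds incubated with erythrocytes infected by luciferase-expressing P. falciparum (2% hematocrit, 0.05% parasitemia final) for 96 hours, 37 C in 5% CO2. Growth inhibition scored as decreased luciferase luminescence.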
# Potency is the fitted concentration of half-maximal effect.
row,SMILES,Potency
1,COc1ccc(C2/C(=C(/O)c3ccc4c(c3)CC(C)O4)C(=O)C(=O)N2Cc2ccncc2)cc1 (stereo not drawn),inactive
2,CC(C)(C)c1ccc(CN2C(=O)CN=C(c3ccccc3)c3ccccc32)cc1,1.31 µM (active)
3,COc1cccc(C(=O)CC(=O)C(=O)Nc2ccc([N+](=O)[O-])cc2C)c1,inactive
4,CC(C)Cc1nc(Cl)c(C#N)c2c1CCC2,inactive
5,S=C(NNC(=S)NC1CC2C=CC1C2)NC1CC2C=CC1C2 (stereo not drawn),9.28 µM (active)
6,O=C1CCC(C(=O)N2CCCCO2)CN1Cc1cccc(C(F)(F)F)c1 (stereo not drawn),inactive
7,O=C(NCc1cccc(Cl)c1)C1CCC(=O)N(C2CC2)C1 (stereo not drawn),inactive
8,N#CCSc1nc2ccc(N3CCOCC3)cc2c(=O)n1CCc1ccccc1,13.1 µM (active)
9,COc1ccccc1N1CCN(Cc2cc(OC)c3c(c2)OCO3)CC1,inactive
10,CC1Cc2ccccc2N1S(=O)(=O)c1cccc(C(=O)NCC(c2ccco2)N2CCCC2)c1 (stereo not drawn),1.85 µM (active)
11,CCCOc1ccc(Cn2ccnc2)cc1[N+](=O)[O-],inactive
12,O=C(Cn1nc(C(=O)O)c2ccccc2c1=O)Nc1ccc(F)cc1,inactive
13,O=C(CCc1ccccc1Cl)Nc1ccc(S(=O)(=O)Nc2nccs2)cc1,inactive
14,COc1ccc(CC(=O)Nc2c3c(nn2-c2cccc(Cl)c2)CS(=O)C3)cc1 (stereo not drawn),1.47 µM (active)
15,COc1ccc(CCNC(=O)CN(C)S(=O)(=O)c2ccc3nc(C)sc3c2)cc1OC,inactive
16,CN(C(=O)CC1C(=O)NCCN1Cc1ccc(F)cc1Cl)C1CCCCC1 (stereo not drawn),inactive
17,O=C(/C=C/Nc1ccc(S(=O)(=O)Nc2cnc3ccccc3n2)cc1)c1cccnc1,inactive
18,O=C(Cc1ccsc1)N1CCN(S(=O)(=O)c2cc(C(F)(F)F)cc(C(F)(F)F)c2)CC1,inactive
19,COc1ccc(Cl)cc1NC(=O)CNc1ccccc1F,inactive
20,CC(C)=NN1C(=O)c2ccccc2NC1(C)C,inactive
21,COc1cc(CNCc2ccc3c(c2)OCO3)c([N+](=O)[O-])cc1OC,inactive
22,O=C(NC1CCCC1)C(=O)c1c[nH]c2ccccc12,inactive

row,SMILES,Potency
1,Cn1c(=O)c2c(ncn2CCc2ccccc2)n(C)c1=O,inactive
2,COc1ccc(NC(C(=O)Nc2cccc(C(C)=O)c2)c2ccccc2)cc1 (stereo not drawn),inactive
3,Cc1ccccc1NC(=O)C(C)OC(=O)CCC(=O)N(CC(C)C)c1c(N)n(CC(C)C)c(=O)[nH]c1=O (stereo not drawn),inactive
4,CCCOc1ccc(-c2c(C(=O)N/N=C/c3ccco3)nnn2-c2nonc2N)cc1,inactive
5,CCc1nn(CC(=O)N2CCN(c3cc(C)ccc3C)CC2)c(=O)c2cc3occc3n12,inactive
6,CN(c1ccccc1)S(=O)(=O)c1cccc(C(=O)NNC(=O)c2ccncc2)c1,inactive
7,Cc1cc(C)c2c(-c3ccc(F)cc3)c(C#N)c(=O)n(C)c2n1,inactive
8,COc1ccc(N2CCN(C(=O)Cn3cnc4sc(C)c(S(=O)(=O)N5CCOCC5)c4c3=O)CC2)cc1,inactive
9,Nc1ccc(-c2nnc(-c3ccc(-c4ccccc4)cc3)o2)cc1,inactive
10,CCOC(=O)c1c(CC(C)C)csc1/N=C/C1=C(O)CCCC1=O,inactive
11,CC(C)C[C@H](NC(=O)Nc1cccc(C(F)(F)F)c1)C(=O)O,inactive
12,CC(C)Cn1c(N)c(C(=O)COC(=O)C2CCCN2C(=O)c2cccs2)c(=O)n(C)c1=O (stereo not drawn),inactive
13,Cn1nnnc1SCC(=O)Nc1ccccc1C(=O)NC1CC1,inactive
14,Cc1ccccc1OCCC(=O)OCC(=O)NCCc1ccc(S(N)(=O)=O)cc1,inactive
15,O=C(CCc1ccccc1)Nc1cccc(-c2nnc(-c3ccco3)o2)c1,inactive
16,O=C(OC(C(=O)NC1CCCC1)c1ccc(F)cc1)c1ccno1 (stereo not drawn),inactive
17,Cc1nc2cccnc2nc1C,inactive
18,Cc1ccc(-c2ccc(=O)n(Cc3ccc(F)cc3Cl)n2)cc1,inactive
19,CCc1cc2c(=O)n(-c3ccccc3)c(SCC(=O)O)nc2s1,inactive
20,COc1cc2c(cc1O)[C@H](Cc1ccc(Oc3cc(C[C@@H]4NCCc5cc(OC)c(O)cc54)ccc3O)cc1)NCC2,0.415 µM (active)
21,CCOc1ccccc1C(=O)NCc1ccco1,inactive
22,COc1ccc(F)cc1C(=O)COC(=O)c1n[nH]c(=O)c2ccccc12,inactive

row,SMILES,Potency
1,O=C(O)c1cc(S(=O)(=O)N(Cc2ccccc2)c2cccc(C(F)(F)F)c2)ccc1Cl,inactive
2,CCOC(=O)CC(=O)CSc1nc(-c2ccccc2)cc(-c2ccc(Cl)cc2)c1C#N,7.38 µM (active)
3,CN1CCN(Cc2ccccc2C(F)(F)F)CC1,inactive
4,COc1ccc(-n2nnnc2SCC(=O)Nc2ccccc2)cc1,inactive
5,COC(=O)CC1=NN(c2ccccc2)C(=O)C1,5.22 µM (active)
6,CCOC(=O)c1cc(NC(=O)SCC(=O)O)c(C)nc1C,7.38 µM (active)
7,O=C(NCCCN1CCCCC1)C1CCCN(c2ncnc3c2nc2n3CCCCC2)C1 (stereo not drawn),inactive
8,CN(Cc1ccc(F)cc1Cl)S(=O)(=O)c1cccs1,inactive
9,COc1ccccc1NC(=O)CN1CCN(S(=O)(=O)c2ccc(Br)cc2)CC1,inactive
10,CC(=O)N1CCC(N(C(=O)Nc2ccc(Cl)cc2)C(C)C)CC1,inactive
11,COc1ccc(CC(NC(C)=O)C(=O)NC2CCN(C(=O)c3ccc(Cl)cc3)CC2)cc1 (stereo not drawn),inactive
12,Cc1ccc(C(=O)N2CC(=O)Nc3ccc(F)cc3C2c2ccc(F)cc2)cc1 (stereo not drawn),1.47 µM (active)
13,CCOc1ccc(-n2c(SCC(N)=O)nnc2-c2ccco2)cc1,3.7 µM (active)
14,CC(=O)N/C(=C\c1ccc(F)cc1)C(=O)NC(Cc1ccccc1)C(=O)O (stereo not drawn),inactive
15,Cc1c(CC(=O)NCC(=O)NCC(=O)O)c(=O)oc2cc3oc4c(c3cc12)CCCC4,inactive
16,O=C(Nn1cnc2ccccc2c1=O)c1ccc(F)cc1Cl,11.7 µM (active)
17,COc1cccc(NC(=O)[C@H](Cc2c[nH]c3ccccc23)NC(=O)[C@@H]2Cc3ccccc3CN2)c1,11.7 µM (active)
18,O=C(Nc1cccc(Cl)c1)c1cc(S(=O)(=O)N2CCCCC2)c[nH]1,inactive
19,CCOc1c(OC)cc(C2C(C#N)=C(N)Oc3n[nH]c(-c4ccncc4)c32)cc1OC (stereo not drawn),inactive
20,COc1ccc(CN2CCCC(C(=O)c3ccc(Cl)cc3)C2)cc1Cn1cncn1 (stereo not drawn),10.4 µM (active)
21,Cc1ccccc1CSCC(=O)NC(=O)NC(C)(C)C,10.4 µM (active)
22,Cc1c(Br)c([N+](=O)[O-])nn1CC(=O)Nc1sc2c(c1C(=O)OC(C)C)CCC(C)C2 (stereo not drawn),inactive

row,SMILES,Potency
1,O=C(Nc1cccc2ncccc12)c1ccc(-c2ccc(Cl)cc2Cl)o1,inactive
2,CCOC(=O)C1=C(C)Nc2nc3ccccc3n2C1c1cccs1 (stereo not drawn),inactive
3,COc1ccc(Cc2nnc(SCC(=O)Nc3ccc(C)c(C)c3)o2)cc1OC,inactive
4,O=C(O)c1ccc(N/N=C/c2cn(-c3ccccc3)nc2-c2cccs2)cc1,0.465 µM (active)
5,Cc1cccc2cc(CN(Cc3cccs3)C(=S)NCc3ccco3)c(=O)[nH]c12,inactive
6,Cc1ccc(S(=O)(=O)N2[C@@H](c3ccccc3F)C(C(=O)O)=CC[C@H]2c2ccc(Cl)cc2)cc1,inactive
7,CCCOc1ccc2c3c(c(=O)oc2c1OCCC)CCC3,6.57 µM (active)
8,O=C(C1CCCN(S(=O)(=O)c2ccc([N+](=O)[O-])cc2)C1)N1CCCCC1 (stereo not drawn),inactive
9,Brc1ccccc1C1Nc2cccc3cccc(c23)N1,inactive
10,CC1(C)COC(c2cccn2Cc2ccccc2Cl)=N1,9.28 µM (active)
11,CCNC(=O)c1cnn(-c2ccccc2)c1-c1ccccc1,inactive
12,Cc1cccc(C)c1NC(=O)COC(=O)c1ccccc1O,inactive
13,O=C(NCc1ccncc1)C1CCN(C(=O)c2cccc(Cl)c2)CC1,inactive
14,O=C(Cc1cccs1)NCc1cccc(C(F)(F)F)c1,inactive
15,O=S(=O)(Nc1cccc(Oc2ccc(Cl)cc2)n1)c1ccc(F)cc1,inactive
16,COc1ccc(Cl)cc1C(=O)OCC(=O)NCc1cccs1,inactive
17,COc1ccccc1OCC(O)CN1CCOCC1 (stereo not drawn),inactive
18,C=CCn1c(SCC(=O)NC(=O)Cc2ccccc2)nc2ccccc2c1=O,inactive
19,O=S(=O)(Nc1ccc(-n2cnnn2)cc1)c1ccc(Cl)cc1,inactive
20,CN1CCN(c2ccc(CNS(=O)(=O)c3cccc(F)c3)cc2)CC1,inactive
21,Cc1noc(C)c1C(=O)OCC(=O)/C=C1\N(C)c2ccccc2C1(C)C,inactive
22,CCOC(=O)CNc1nc(Cl)nc(Nc2ccc(OC)cc2OC)n1,inactive

row,SMILES,Potency
1,CC12CCC(=O)N1C(C(=O)Nc1ccc(F)c(F)c1F)CS2 (stereo not drawn),inactive
2,CN(NS(=O)(=O)c1cccs1)c1ncc(C(F)(F)F)cc1Cl,inactive
3,CCc1nn(CCCC(=O)Nc2ccc(C)c(C)c2)c(=O)c2cc3occc3n12,inactive
4,Cc1csc(=O)n1CCC(=O)OCC(=O)NNC(=O)c1ccc(Br)cc1,inactive
5,NC(=O)C1CCN(C(=O)c2cn(-c3ccccc3)nc2-c2cccnc2)CC1,inactive
6,O=C(NCc1ccc(F)cc1)C1CCN(C(=O)Nc2ccc(F)cc2)CC1,inactive
7,CCN1CCN(C(=O)N[C@@H](C(=O)N[C@@H]2C(=O)N3C(C(=O)O)=C(CSc4nnnn4C)CS[C@H]23)c2ccc(O)cc2)C(=O)C1=O,inactive
8,COc1ccc([N+](=O)[O-])cc1-c1nc2ccccc2nc1-c1ccccc1,inactive
9,CC(=O)c1cccc(NC(=S)N2CCCC2)c1,inactive
10,Cc1cc(NC(=O)C(C)SCC(=O)Nc2ccccc2N2CCCCC2)no1 (stereo not drawn),9.28 µM (active)
11,C=CCn1c(COc2ccccc2)nnc1SCC(=O)NCC(=O)OCC,inactive
12,CCOC(=O)N1CCN(C(=O)CN(c2ccc(C)c(C)c2)S(=O)(=O)c2ccccc2)CC1,inactive
13,CC(=O)Oc1ccc2c(c1)C(=O)c1ccccc1C2=O,inactive
14,CC(=O)c1ccc(NC(=O)C2CC(=O)Nc3nc4ccccc4n32)cc1 (stereo not drawn),inactive
15,N#C/C(=C/c1ccc(Cl)cc1)NC(=O)c1ccccc1,3.7 µM (active)
16,CCCCOc1ccc(NC(=O)[C@@H]2CCCN2C(=O)C2CCN(S(=O)(=O)c3ccc(C)cc3)CC2)cc1,11.7 µM (active)
17,CCn1c(SCC(=O)Nc2ccc3c(c2)OCCO3)nnc1-c1ccncc1,inactive
18,COC(=O)c1c(NC(=O)c2ccccc2F)sc2c1C(C(=O)OC)CC2 (stereo not drawn),inactive
19,Cc1ccc(CN2CCN(c3ncccn3)CC2)c(C)c1,inactive
20,CCOC(=O)c1[nH]c2c(c1C)C(=O)CC(c1ccc(N(C)C)cc1)C2 (stereo not drawn),inactive
